Assay [1] in a line: ATG_GRE_CIS: Attagene CIS-FACTORIAL HepG2 Assay for human Glucocorticoid Response Elements (GRE) (AID 2282947). To be noted: HepG2 GRE cis-reporter, Attagene multiplex mRNA; actives raise or lower the signal. The method, boiled down:
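HepG2, transient cis-reporter transfection, 24 h. Reporter mRNA: RT-PCR then CE, fluorescence. Fit both directions vs DMSO.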

Assay [2] is described as follows: ATG_M_32_CIS: Attagene CIS-FACTORIAL HepG2 Assay for M32 Transcription Factor (Internal Marker) (AID 2282949).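 Also: background control marker of the multiplexed CIS panel rather than a real target.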 To be noted: HepG2 Attagene cis-factorial M32 reporter, mRNA; actives raise or lower the signal. The essentials:
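Using DMSO as baseline, bidirectional curve fits were applied to reporter mRNA signals. These came from transiently transfected HepG2 cells exposed for 24 h, with RNA analysed by RT-PCR, FAM primer extension, HpaI digestion and CE.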

Assay [3] in a line: ATG_M_06_CIS: Attagene CIS-FACTORIAL HepG2 Assay for M06 Transcription Factor (Internal Marker) (AID 2282950). To be noted: HepG2 Attagene CIS-FACTORIAL M06 internal marker reporter; actives raise or lower the signal. The essentials:
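Steps: transfect HepG2 with multiplexed cis-element reporter constructs; dose chemical 24 h; extract RNA with DNase treatment; reverse-transcribe, PCR-amplify, 6-FAM label, HpaI digest; separate fragments by capillary electrophoresis. Activity fitted both directions versus DMSO.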

Assay [4] concerns the target Hypoxia-inducible factor 1-alpha (Homo sapiens) (UniProt Q16665). The experiment in a line: ATG_HIF1a_CIS: Attagene CIS-FACTORIAL HepG2 Assay for human Hypoxia Inducible Factor 1 (HIF1A) (AID 2282951). The settings on record: HepG2 Attagene cis-factorial HIF1a reporter transcription; actives raise or lower the signal. The method, boiled down: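 HepG2 cells transiently transfected with multiplexed cis-promoter reporter units; reporter mRNA read 24 h after dosing by RT-PCR, 6-FAM primer-extension labelling, HpaI digestion and capillary electrophoresis. Bidirectional fit versus DMSO baseline.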

The target of assay [5] is Hepatocyte nuclear factor 6 (Homo sapiens) (UniProt Q9UBC0). Description: ATG_HNF6_CIS: Attagene CIS-FACTORIAL HepG2 Assay for human Hepatocyte Nuclear Factor 6 (HNF6) (AID 2282952). To be noted: HepG2 Attagene cis-factorial HNF6 reporter transcription; actives raise or lower the signal. The method, boiled down:
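First, HepG2 cells were transfected with the multiplexed cis reporter library and dosed with chemical for 24 h. Next, RNA was reverse-transcribed, PCR-amplified and fluorescently labelled. Finally, HpaI-digested fragments were read by capillary electrophoresis.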

For assay [6], the target named is Heat shock factor protein 1 (Homo sapiens) (UniProt Q00613). The experiment in a line: ATG_HSE_CIS: Attagene CIS-FACTORIAL HepG2 Assay for human Heat Shock Transcription Factor 1 (HSE) (AID 2282953). To be noted: HepG2 HSE cis-reporter, Attagene RNA transcription; actives raise or lower the signal. The essentials: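 Cells were transfected with cis-element-driven reporter constructs, dosed for 24 h, then total RNA was reverse-transcribed and reporter cDNA amplified, FAM-labelled and digested with HpaI. Fragments were resolved by capillary electrophoresis; gain or loss was fitted against DMSO.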
Sequence of Heat shock factor protein 1 (Homo sapiens) (Q00613 whole entry, looked up, the tested form may be a part): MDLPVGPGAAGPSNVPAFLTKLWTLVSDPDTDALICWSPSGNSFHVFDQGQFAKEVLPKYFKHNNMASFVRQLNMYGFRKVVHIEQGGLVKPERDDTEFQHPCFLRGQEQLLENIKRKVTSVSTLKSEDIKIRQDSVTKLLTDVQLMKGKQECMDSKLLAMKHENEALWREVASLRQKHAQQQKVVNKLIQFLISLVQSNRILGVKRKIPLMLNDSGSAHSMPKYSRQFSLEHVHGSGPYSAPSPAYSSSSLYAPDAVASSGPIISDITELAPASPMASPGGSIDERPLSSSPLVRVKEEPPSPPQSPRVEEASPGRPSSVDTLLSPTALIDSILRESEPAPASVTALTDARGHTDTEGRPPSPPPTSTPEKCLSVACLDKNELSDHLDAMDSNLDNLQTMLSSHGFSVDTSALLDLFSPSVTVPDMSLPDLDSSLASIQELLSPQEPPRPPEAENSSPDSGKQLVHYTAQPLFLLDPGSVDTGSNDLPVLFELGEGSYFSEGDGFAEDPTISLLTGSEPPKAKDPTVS

Assay [7] is described as follows: ATG_MRE_CIS: Attagene CIS-FACTORIAL HepG2 Assay for human Metal Responsive Element (MRE) (AID 2282954). The settings on record: HepG2 MRE cis-reporter transcription, Attagene multiplex; actives raise or lower the signal. The method, boiled down: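 Readout: capillary electrophoresis of 6-FAM-labelled, HpaI-digested RT-PCR reporter products. System: HepG2 cells carrying transient multiplexed cis reporters, dosed 24 h. Analysis: bidirectional fit, DMSO baseline.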

The nature of assay [8]: ATG_PBREM_CIS: Attagene CIS-FACTORIAL HepG2 Assay for human Phenobarbital-responsive Enhancer Module (PBREM) (AID 2282955). The settings on record: HepG2 PBREM cis-reporter, Attagene multiplexed transcription; actives raise or lower the signal. The essentials: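 HepG2 cells transiently transfected with multiple cis-regulated reporter transcription units; endogenous factor activity at the PBREM element measured as reporter mRNA 24 h after dosing, via RT-PCR and capillary electrophoresis of fluorescent fragments; bidirectional fitting versus DMSO.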

Assay [9] concerns the target Paired box protein Pax-6 (Homo sapiens) (UniProt P26367). The experiment in a line: ATG_Pax6_CIS: Attagene CIS-FACTORIAL HepG2 Assay for human Paired Box 6 (PAX6) (AID 2282956). The settings on record: HepG2 CIS-FACTORIAL PAX6 reporter transcription, RNA readout; actives raise or lower the signal. The essentials: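 DMSO-referenced bidirectional fits of reporter mRNA fluorescence; HepG2 with transient cis-promoter MRTUs, 24 h post-dose, RT-PCR plus capillary electrophoresis detection.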

Assay [10] is described as follows: ATG_ISRE_CIS: Attagene CIS-FACTORIAL HepG2 Assay for human Interferon Regulatory Factor 1 (IRF1) binding to an Interferon-Stimulated Response Element (ISRE) (AID 2282948). To be noted: HepG2 ISRE cis-reporter (Attagene), mRNA transcription readout; actives raise or lower the signal. The method, boiled down:
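Uses HepG2 liver cells transfected with cis-regulated reporters and measures mRNA 24 h post-dosing through RT-PCR, primer-extension labelling and capillary electrophoresis, with DMSO as negative control.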

This passage reports outcome and AC50 results from PubChem BioAssay (EPA / NIEHS).

Calls of active or inactive are those of the source. The calls were made as follows: active = hit-call score of the fitted dose curve at least 0.9, where 1 is the maximum; inactive = score below 0.9.

Sequence of Hepatocyte nuclear factor 6 (Homo sapiens) (Q9UBC0 whole entry, looked up, the tested form may be a part): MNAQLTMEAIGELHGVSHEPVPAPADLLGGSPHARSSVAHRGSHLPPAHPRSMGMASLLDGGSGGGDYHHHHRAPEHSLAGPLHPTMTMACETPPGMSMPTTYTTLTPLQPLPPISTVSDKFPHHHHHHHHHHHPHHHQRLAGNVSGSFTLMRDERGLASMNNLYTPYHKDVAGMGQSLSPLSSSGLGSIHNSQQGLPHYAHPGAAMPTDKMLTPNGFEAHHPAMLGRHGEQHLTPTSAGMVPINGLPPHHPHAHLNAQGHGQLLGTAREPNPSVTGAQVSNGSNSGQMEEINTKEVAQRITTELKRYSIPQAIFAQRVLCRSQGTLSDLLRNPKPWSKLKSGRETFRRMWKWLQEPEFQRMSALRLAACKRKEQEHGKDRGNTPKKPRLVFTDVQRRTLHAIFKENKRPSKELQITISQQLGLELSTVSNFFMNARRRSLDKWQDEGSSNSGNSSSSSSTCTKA
Sequence of Hypoxia-inducible factor 1-alpha (Homo sapiens) (Q16665 whole entry, looked up): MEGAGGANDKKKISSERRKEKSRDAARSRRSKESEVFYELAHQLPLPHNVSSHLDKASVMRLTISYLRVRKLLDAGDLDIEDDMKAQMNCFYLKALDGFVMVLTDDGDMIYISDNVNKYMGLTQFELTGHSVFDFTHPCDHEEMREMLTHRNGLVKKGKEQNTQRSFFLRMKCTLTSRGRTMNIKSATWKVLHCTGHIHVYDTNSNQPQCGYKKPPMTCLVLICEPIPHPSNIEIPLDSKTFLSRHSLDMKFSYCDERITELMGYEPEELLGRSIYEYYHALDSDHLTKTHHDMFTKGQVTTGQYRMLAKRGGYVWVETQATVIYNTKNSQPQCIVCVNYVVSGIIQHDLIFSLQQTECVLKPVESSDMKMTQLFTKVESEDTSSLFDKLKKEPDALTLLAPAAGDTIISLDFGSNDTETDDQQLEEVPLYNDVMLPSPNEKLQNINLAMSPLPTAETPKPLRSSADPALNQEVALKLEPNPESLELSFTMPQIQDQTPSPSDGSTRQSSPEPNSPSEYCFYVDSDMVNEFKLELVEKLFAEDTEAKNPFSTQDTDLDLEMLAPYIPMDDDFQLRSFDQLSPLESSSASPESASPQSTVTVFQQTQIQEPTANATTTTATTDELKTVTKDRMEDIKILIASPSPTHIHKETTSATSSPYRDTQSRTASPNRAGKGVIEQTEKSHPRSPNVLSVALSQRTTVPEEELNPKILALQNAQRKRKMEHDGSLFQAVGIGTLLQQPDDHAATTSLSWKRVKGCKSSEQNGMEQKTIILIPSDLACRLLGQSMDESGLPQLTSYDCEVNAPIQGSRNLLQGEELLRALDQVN
Sequence of Paired box protein Pax-6 (Homo sapiens) (P26367 whole entry, looked up): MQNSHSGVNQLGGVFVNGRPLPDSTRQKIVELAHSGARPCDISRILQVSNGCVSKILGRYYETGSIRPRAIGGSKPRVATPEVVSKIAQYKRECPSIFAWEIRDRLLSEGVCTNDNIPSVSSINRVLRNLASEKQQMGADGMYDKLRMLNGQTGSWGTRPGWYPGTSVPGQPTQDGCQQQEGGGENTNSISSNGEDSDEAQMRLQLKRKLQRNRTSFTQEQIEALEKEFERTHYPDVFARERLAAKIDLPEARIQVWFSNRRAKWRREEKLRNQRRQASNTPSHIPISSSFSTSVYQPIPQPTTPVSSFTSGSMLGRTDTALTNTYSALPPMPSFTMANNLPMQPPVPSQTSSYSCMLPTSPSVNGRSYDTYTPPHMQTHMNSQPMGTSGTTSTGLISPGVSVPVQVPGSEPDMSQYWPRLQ

Take `COC(C)(C)CC(C)=O`: the compound was called inactive in [1], in assay [2], in assay [3], in [4], in [5] and in [6]. The result in assay [7], in [8] and in assay [9] was inactive.
`COc1ccccc1N=Nc1c(S(=O)(=O)O)cc2cc(S(=O)(=O)O)cc(NC(C)=O)c2c1O`: the call in assay [1], in [10], in assay [3], in assay [4], in assay [5] and in assay [7] was inactive. The outcome in assay [8] and in [9] was inactive.
In the case of `CCCCCCC(O)CCCCCCCCCCC(=O)O` (stereo unspecified), the outcome in assay [1], in assay [2], in [3], in assay [4], in assay [5] and in [7] was inactive. For the same compound, the outcome in [8] and in [9] was inactive.
As for `CCCSc1ccc2nc(NC(=O)OC)[nH]c2c1`, the call in assay [1], in assay [2], in assay [3], in assay [5], in [7] and in assay [8] was inactive. In addition, in assay [9], the result was inactive.
`COc1cc(C(C)C)ccc1C`: the outcome in assay [1], in [2], in assay [3], in assay [4], in [5] and in [6] was inactive. Also, the compound was called inactive in assay [7], in assay [8] and in [9].
Broadly, the AC50 is the concentration giving half of the maximal activity seen. Take `CC(=O)c1c(C)c([N+](=O)[O-])c(C(C)(C)C)c([N+](=O)[O-])c1C`: the compound was called inactive in assay [1], in assay [10], in assay [3], in assay [5], in assay [8] and in [9]. The AC50 in assay [7] was 11.5 µM (active).
As to `COc1ccc(N)c([N+](=O)[O-])c1`, the compound was called inactive in assay [1], in [2], in assay [3], in assay [4], in [5] and in assay [6]. Further, the compound was called inactive in assay [7], in assay [8] and in [9].
On to `NCc1ccco1`, for which the compound was called inactive in assay [1], in assay [10], in assay [3], in [4], in assay [5] and in assay [7]. Moreover, the result in assay [8] and in assay [9] was inactive.
On to `COc1ccc(CCN2CCC(Nc3nc4ccccc4n3Cc3ccc(F)cc3)CC2)cc1`, for which the call in assay [1], in [2], in [3], in [5], in [6] and in [7] was inactive. The outcome in [8] and in assay [9] was inactive.
With `CCCC[O][Al]([O]CCCC)[O]CCCC`, the result in [1], in assay [10], in [4], in assay [5], in assay [6] and in assay [7] was inactive. Besides, the outcome in assay [8] and in [9] was inactive.
As to `CCCCCCCCN1CCCC1=O`, the call in assay [1], in [10], in assay [3], in [5], in [6] and in [7] was inactive. Further, the outcome in assay [8] was inactive. Further, the AC50 was 147 µM (active) in assay [4] and 144 µM (active) in assay [9].
Turning to `C=COCCOCCOC=C`, the result in [1], in [2], in assay [3], in assay [4], in assay [5] and in assay [6] was inactive. The outcome in assay [7], in assay [8] and in assay [9] was inactive.
In the case of `CN(C)CCOc1ccc(/C(=C(/CCCl)c2ccccc2)c2ccccc2)cc1`, the compound was called inactive in [1], in assay [2], in [4], in [5], in [6] and in assay [7]. Further, the outcome in [8] and in assay [9] was inactive.
Take `C1CCCCC1`: the call in assay [1], in assay [2], in [3], in assay [4], in assay [5] and in [6] was inactive. The call in assay [7], in assay [8] and in assay [9] was inactive.
With `CS(=O)(=O)c1ccc(Cl)cc1`, the compound was classed as inactive in assay [1], in [2], in assay [3], in assay [4], in assay [5] and in assay [6]. For the same compound, the compound was called inactive in assay [7], in [8] and in [9].
In the case of `CN1C(=O)c2ccccc2C1=O`, the result in assay [1], in assay [2], in [3], in [4], in assay [5] and in [6] was inactive. The compound was called inactive in [7], in assay [8] and in assay [9].
Turning to `CC(O)C1CCCCC1` (stereo unspecified), the compound was called inactive in assay [1], in assay [10], in [3], in [5], in [7] and in [8]. Moreover, the compound was called inactive in assay [9].
For the compound `C=C[Si]1(C)O[Si](C)(C=C)O[Si](C)(C=C)O[Si](C)(C=C)O1` (stereo unspecified), the compound was classed as inactive in assay [1], in [3], in assay [4], in assay [5], in assay [6] and in [7]. In addition, the result in assay [8] and in assay [9] was inactive.
Take `NC1CCCCC1N` (stereo unspecified): the call in [1], in assay [2], in [3], in [4], in assay [5] and in assay [6] was inactive. For the same compound, the result in assay [7], in [8] and in [9] was inactive.
As for `CCCCCc1ccco1`, the compound was classed as inactive in [1], in assay [2], in assay [3], in assay [4], in assay [5] and in [7]. Further, the result in [8] was inactive. For the same compound, the AC50 in assay [9] is 111 µM (active).
As for `COCCOC(=O)c1ccccc1C(=O)OCCOC`, the result in assay [1], in assay [10], in assay [4], in [5], in assay [6] and in [7] was inactive. Further, the outcome in assay [8] and in [9] was inactive.
On to `CC(=O)O[C@@H]1C[C@@H]2CC[C@@]1(C)C2(C)C`, for which the compound was classed as inactive in [1], in assay [3], in [4], in assay [5], in [6] and in assay [7]. The outcome in assay [8] and in assay [9] was inactive.
As to `Cc1c(Cl)cccc1[N+](=O)[O-]`, the outcome in assay [1], in assay [10], in [3], in assay [4], in assay [5] and in assay [6] was inactive. In addition, the compound was called inactive in [7] and in assay [9].
Take `Nc1ccc2c(O)cc(S(=O)(=O)O)cc2c1`: the compound was classed as inactive in [1], in [2], in assay [3], in assay [4], in assay [5] and in [6]. Also, the compound was classed as inactive in [7], in assay [8] and in assay [9].
`C=C1C[C@]23C[C@@]1(O)CC[C@H]2[C@@]12C=C[C@H](O)[C@@](C)(C(=O)O1)[C@H]2[C@@H]3C(=O)O`: the compound was classed as inactive in [1], in [10], in assay [3], in assay [4], in [5] and in assay [7]. Moreover, the result in assay [8] and in assay [9] was inactive.
With `CCC(C)=O`, the outcome in [1], in [10], in [3], in assay [4], in [5] and in assay [6] was inactive. Further, the result in [7] and in assay [9] was inactive.
On to `CCOC(=O)C1OC1c1ccccc1` (stereo unspecified), for which the compound was called inactive in [1], in [2], in assay [3], in [4], in [5] and in assay [6]. Moreover, the call in assay [7], in assay [8] and in assay [9] was inactive.
On to `OCCCCC(O)CO` (stereo unspecified), for which the call in [1], in assay [10], in assay [5], in [6], in [7] and in [9] was inactive. The half-maximal activity concentration (AC50) in [4] is 23.2 µM (active).
